Drawing on PubChem BioAssay (NCI), this text covers growth for 39 compounds.

Molecules are shown by their SMILES. “And” between values parts separate entries of the source, which are not always exact repeats. Equal values may be shown once. This is part of a sample that, as a whole, favours compounds with a hit. Of some 83,000 tested, about 20% had one in any assay.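 Growth was measured after 48 h exposure to one concentration of compound in 96-well plates. Values under 10 count as active.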 The source made the active and inactive calls.

This test has as its system SK-MEL-5 melanoma. The experiment in a line: NCI-60 one-dose screen, 48 h (100 = growth as untreated, 0 = no growth, -100 = all killed). The settings on record: 10 µM unless noted.
For the compound `O=C(O)C1(C(=O)O)CCC1.[NH2-].[NH2-].[Pt+2]`, the growth was 101% (inactive) and 94.1% (inactive). The same measure for `CC1(C)[C@@H](OC(=O)CCC(=O)O)CC[C@]2(C)[C@H]3C(=O)C=C4[C@@H]5C[C@@](C)(C(=O)O)CC[C@]5(C)CC[C@@]4(C)[C@]3(C)CC[C@@H]12`: 105% (inactive) and -82.7% (active).

`CCNC(=O)Nc1ccc(-c2nc3c(c(N4CCOC[C@@H]4C)n2)CCN(C2COC2)C3)cc1`: the growth is 22.4% (inactive) and -26.4% (active). Take `O=C1C2=C(C(=O)c3ccccc31)C(O)(S(=O)(=O)O)C(O)(S(=O)(=O)O)C1N=CC=CC21` (centres undefined): the growth was 26.6% (inactive) and 29.7% (inactive). The same measure for `COc1ccc2c(=O)cc(-c3ccccc3)[nH]c2c1`: 21.5% (inactive) and 12.7% (inactive); for `COc1cc(Nc2nc3ccccc3nc2NS(=O)(=O)c2ccc(NC(=O)c3ccc(C)c(OC)c3)cc2)cc(OC)c1`: 85.3% (inactive) and -25.7% (active). For `COc1cc(-c2nccc3cc4c(cc23)OCO4)cc(OC)c1OC`, the growth was 6.67% (active). The same measure for `CCN(CC)CCC(CNc1ccnc2cc(Cl)ccc12)c1ccc(OC)cc1` (centres undefined): 38.3% (inactive) and 30.4% (inactive). The same measure for `CC(=O)Nc1ccc(O)cc1`: 98% (inactive) and 113% (inactive) and 112% (inactive); for `c1ccc2c(CC3=NCCN3)cccc2c1`: 92.7% (inactive) and 108% (inactive); for `Cc1nn(-c2ccc(Cl)cc2)c2ncnc(N/N=C/c3ccccc3O)c12`: -62.4% (active) and -60.4% (active).

As for `CCN(CC)C(=S)SSC(=S)N(CC)CC`, the growth was 40.2% (inactive) and 110% (inactive). For `Nc1nc(SC/C=C/CCl)c2[nH]cnc2n1` the value was 103% (inactive) and 114% (inactive); for `CC1CCCC(=O)O1` (centres undefined), 102% (inactive) and 108% (inactive); for `c1ccc(NCc2ccc3c(c2)OCO3)cc1`, 100% (inactive). For `CN(Cc1ccccc1)Cc1ccccc1` the value was 104% (inactive); for `O=[N+]([O-])c1ccc(N/N=C\c2cc(Br)ccc2O)nc1`, -3.76% (active) and -35.9% (active); for `O=C(Nc1ccc(Br)cc1)c1cc(Br)ccc1O`, -65.5% (active) and -83.1% (active). The same measure for `CN(C)c1ccc(C(=C2C=CC(=[N+](C)C)C=C2)c2ccccc2Cl)cc1`: -100% (active) and -96.9% (active); for `O=C(Cc1cccc2ccccc12)N/N=C/c1ccc2c(c1)CCC2`: 80.6% (inactive). On to `O=C(O)C1C2C=CC(C2)C1C(=O)O` (centres undefined), for which the growth was 103% (inactive) and 23.6% (inactive) and 98.5% (inactive). `COc1cc(C(=O)c2ccc3c(c2)OCO3)cc(OC)c1OC`: the growth is 18.3% (inactive) and 8.01% (active). Regarding `O=C(CCc1ccc(O)cc1)N/N=C/c1cc(Br)ccc1O`, the growth is 45.3% (inactive). The same measure for `CC(=O)Oc1cc(C(=O)O)cc(OC(C)=O)c1OC(C)=O`: 99.5% (inactive) and 101% (inactive). The same measure for `Cn1c(=O)c2[nH]c(CCCCCCCCc3nc4ccccc4[nH]3)nc2n(C)c1=O`: 3.01% (active) and 12.2% (inactive). The same measure for `O=C1c2ccccc2C(=O)N1/N=C/c1ccc2c(c1)OCO2`: 105% (inactive); for `S=C1SCN(Cc2ccccc2)CN1Cc1ccccc1`: 87.1% (inactive); for `Cc1ccc(-c2noc(CC(=O)c3ccc([N+](=O)[O-])cc3)n2)cc1`: 91.6% (inactive). Regarding `Oc1ccc(/C=C/c2ccccc2)cc1`, the growth is 56.1% (inactive) and 55.7% (inactive).

For `CC(=O)C(/C=N/C(N)=O)=C(/C)O`, the growth was 110% (inactive).

For `COC(=O)c1nc(N)nc(C(=O)OC)c1C(=O)c1ccc(OC)cc1`, the growth was 104% (inactive) and 57.4% (inactive). The same measure for `Cc1cc(O)c2c(c1)C(=O)c1cc(O)cc(O)c1C2=O`: 48.9% (inactive) and 59.9% (inactive); for `C#CCN(C)Cc1ccccc1`: 102% (inactive) and 106% (inactive). For `CCN(CC)CCCC(C)Nc1ccnc2cc(Oc3ccccc3)ccc12` (centres undefined) the value was -87.1% (active) and 79.6% (inactive); for `COc1ccccc1NC(=O)OCC#CCOC(=O)Nc1ccccc1OC`, 94.2% (inactive) and 88.6% (inactive); for `Cc1cc(O)c(C(C)C)cc1S(=O)(=O)O` (tested in a mixture with another compound), 96.6% (inactive) and -34% (active) and 99.9% (inactive).

Regarding `Oc1c(CN2CCCCC2)ccc2cccnc12`, the growth is 45% (inactive) and -25.6% (active). The same measure for `NS(=O)(=O)c1cc2c(cc1Cl)NC(C(Cl)Cl)NS2(=O)=O` (centres undefined): 99.7% (inactive) and 102% (inactive); for `COc1cc2nc(N3CCN(C(=O)C4COc5ccccc5O4)CC3)nc(N)c2cc1OC` (centres undefined): 92.2% (inactive) and 86.6% (inactive) and 101% (inactive).
